Common to all, as to test: NCI-60 one-dose screen, 48 h (100 = growth as untreated, 0 = no growth, -100 = all killed)
What all share (conditions): 10 µM unless noted

In test [1] the test system is NCI-H23 lung.
In test [2] the test system is NCI-H226 lung.
The subject of test [3] is NCI-H322M lung.
Test [4] concerns HOP-62 NSCLC.
Test [5] deals with NCI-H460 lung.
Test [6] concerns HOP-92 NSCLC.
For test [7], the system named is NCI-H522 lung.
For test [8], the system named is A549/ATCC NSCLC.
For test [9], the system named is 786-0 renal.
Test [10] has as its system COLO 205 colon.

Compounds without any hit were thinned out: in the full panel of roughly 83,000, 20% have a hit.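 Activity criterion: percent growth below 10, measured after cells in 96-well plates were exposed to a single compound concentration for 48 hours.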 Values without a mark were called inactive. The source made the active and inactive calls.

For the molecule `COc1ccc(-c2cc(-c3ccc(OC)c(OC)c3)nc(SCCCCCC(=O)NO)n2)cc1`, the growth is 68.7% in [1]; 95.2% in test [2]; 70.6% in test [3]; 60.3% in [4]; 62.3% in [5]; 27.6% in test [6]. The growth is 6.61% (active) in test [7], 85.7% in test [8], 94.1% in test [9] and 36.8% in [10].

`O=C1Cc2c(sc3c(F)cccc23)C(c2ccccc2[N+](=O)[O-])N1` (stereo not given): the growth in test [1] is 98.6%; in test [2], 79.3%; in test [3] it was 99%; in test [4], 91.5%; in [5], 76.9%; in test [6], 92.2%. The growth in test [7] is 102%; in test [8] it was 106%; in test [9], 110%; in [10] it was 113%.

As to `CCCCCCCCCCCCNC(=S)N/N=C/c1ccccc1O`, the growth in test [1] was 60.9%; in test [2] it was 69.2%; in test [3], 83.5%; in [4], 74%; in test [5] it was 49.6%; in test [6], 84.2%. Further, the growth in [7] is 78.1%; in [8] it was 95.6%; in test [9] it was 89.5%; in test [10], 33.1%.

`N/C(=N\c1nc2ccccc2[nH]1)NC(=O)Cc1cccc2ccccc12`: the growth in test [1] is 76.5%; in test [2], 88.7%; in test [3] it was 85.3%; in [4], 108%; in [5] it was 84.4%; in [6], 64.6%. For the same molecule, the growth in [7] was 63.7%; in test [8] it was 69.7%; in test [9], 70.4%; in test [10], 90.6%.

For `CCc1ccc(-c2ccc(COc3ccc(CC4SC(=O)NC4=O)cc3)cc2)cc1` (stereo not given), the growth in [1] is 52.2%; in test [2], 84.5%; in test [3], 89.8%; in test [4], 84.5%; in [5], 79.3%; in test [6] it was 60.7%. In addition, the growth in test [7] was 45.5%; in [8], 64.8%; in [9], 78.1%; in test [10] it was 99.9%.

With `CCCCCCCCN(CCCCCCCC)CC(O)c1ccc(Cl)c(C)c1Cl` (stereo not given), the growth is 65% in test [1]; 94.4% in test [2]; 81.8% in [3]; 89.3% in test [4]; 72.8% in test [5]; 71.2% in [6]. Further, the growth in test [7] was 65.6%; in test [8], 78%; in test [9] it was 91.7%; in test [10] it was 60.5%.

Regarding `C[C@]12CCc3nc(Nc4ccccc4)sc3C1=CC[C@@H]1[C@@H]2CC[C@]2(C)/C(=N/NC(N)=S)CC[C@@H]12`, the growth in [1] is 59.7%; in [2], 15.6%; in test [3], 81.9%; in [4] it was 68.2%; in test [5] it was 70.3%; in test [6], 85.4%. Besides, the growth in [7] is 32.5%; in test [8] it was 43.1%; in [9], -49.8% (active); in [10], 58.1%.

With `CC(=O)Nc1ccc2nc3ccc(NC(C)=O)cc3[n+](-c3ccccc3)c2c1`, the growth in test [1] was 104%; in test [2], 127%; in test [3], 109%; in [4], 103%; in test [5], 108%; in test [6] it was 136%. The growth is 88% in test [7], 106% in test [8], 102% in test [9] and 109% in test [10].

For `C[n+]1c2ccccc2nc2c(N)cc(N)cc21`, the growth is 71.9% in test [1]; 37.2% in test [2]; 71.2% in test [3]; 56.6% in test [4]; 86.6% in [5]; 84.2% in [6]. Besides, the growth in test [7] was 52.2%; in test [8] it was 82%; in test [9], 62.2%; in [10] it was 49.8%.

With `O=C1CC(c2ccc3c(c2)OCO3)Nc2ccccc21` (stereo not given), the growth in [1] was 40.2%; in test [2] it was 65.3%; in test [3], 51.3%; in [4], 24.2%; in test [5] it was 10.5%; in test [6], 20.5%. Moreover, the growth in test [7] was 19.8%; in test [8], 21.8%; in test [9], 42.2%; in [10], -16.4% (active).

As for `CCc1cccc(Cl)c1`, the growth in [1] is 111%; in [2], 99.2%; in test [3] it was 108%; in test [4], 103%; in test [5], 110%; in test [6] it was 93.2%. Further, the growth is 92.9% in test [7], 98.8% in test [8], 105% in test [9] and 117% in [10].

For `CCNc1cc2c(cc1Br)-c1ccccc1C2=O`, the growth in [1] was 86%; in test [2] it was 92.3%; in [3], 87.9%; in test [4], 92.3%; in test [5] it was 96.8%; in [6] it was 84.9%. Further, the growth in [7] was 93.6%; in [8] it was 96.3%; in [9] it was 109%; in test [10] it was 111%.

On to `Cc1cccc(/C=C2\N=C(c3ccccc3)N(c3ccc(S(N)(=O)=O)cc3)C2=O)c1`, for which the growth in test [1] was 90%; in [2] it was 110%; in [3] it was 97.5%; in [4], 83.5%; in [5], 93.2%; in test [6] it was 105%. Also, the growth was 82.5% in [7], 75.7% in test [8], 95.2% in test [9] and 104% in [10].

(Values after PubChem BioAssay (NCI).)
